Our source for the growth inhibition values is PubChem BioAssay (NCI).

This is part of a sample that, as a whole, favours compounds with a hit. Of some 79,000 tested, about 15% had one in any assay. Values without a mark were called inactive. Activity calls are given as the source filed them. Cut-off read from the data, not from the text of the source: active = growth inhibition above about 70%; inactive = the rest.

This experiment is described as follows: NCI Yeast Anticancer Drug Screen. Data for the sgs1 strain (AID 173).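 Note: 0% = growth of vehicle-only control cultures.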 The note with it: S. cerevisiae sgs1 mutant, at 1.2 µM, stronger effect = higher value. Put shortly: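 Screen format: yeast with repair or checkpoint alterations, compound exposure, growth read relative to vehicle.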
Regarding `CN(C)CC(CN(C)C)C(=O)/C=C/c1ccc(Cl)cc1Cl`, the growth inhibition is -2%.

Regarding `c1ccc2c(c1)ccn2CCc1c[nH]c2ccccc12`, the growth inhibition was -38%.

For `CC(C)OC(=O)NNc1c(Cl)cc(Cl)cc1Cl`, the growth inhibition is -3%.

With `COc1ccc2nc3cccc([N+](=O)[O-])c3c(NCCNCCO)c2c1`, the growth inhibition was 80% (active). For `COc1ccc2c(c1)CCCC(Br)C2=O` (stereo unspecified) the value was 34%. As for `CCC(OC(C)=O)C1CC(C(C)C)CCC1C` (stereo unspecified), the figure is -1%.

With `O=S(=O)(c1cccc(C(F)(F)F)c1)N1c2ccccc2-n2cccc2C1c1cccnc1` (stereo unspecified), the growth inhibition is -40%.

Turning to `c1ccc(-c2cc(C3CO3)c3ccccc3n2)cc1` (stereo unspecified), the growth inhibition was 0%. For `COc1ccc(/C=C2\SC(=S)N(/C=C3\C(=O)N(c4ccccc4)N=C3C)C2=O)cc1OC` the value was 4%; for `CC1=CC(=C(c2ccc(N)c(C)c2)c2ccc(N)c(C)c2)C=CC1=N`, 5%. For `CC1C(c2ccccc2)SC(=N)N1C` (stereo unspecified) the value was -1%; for `CC(/C=C/c1ccc([N+](=O)[O-])o1)=N/N1CC(CN2CCOCC2)OC1=O` (stereo unspecified), -8%; for `C=CC(C)(C)N1C(=O)C(C(C)=O)=C(O)C1Cc1c[nH]c2ccccc12` (stereo unspecified), 0%. For `O=C1c2cccc3cccc(c23)C(=O)N1CCNCCN1C(=O)c2cccc3cccc(c23)C1=O` the value was -1%. With `Cc1ccc([N+](=O)[O-])c2c(NCCC[N+](C)(C)[O-])c3ccccc3nc12`, the growth inhibition was -7%. For `COC(=O)C(Cc1c[nH]c2ccccc12)N1CN(C)c2ccccc2C1=O` (stereo unspecified) the value was 3%.
